mHTT CaM bind = disrupts binding of mutant huntingtin to calmodulin; P42858; AlphaScreen His-mHTT/GST-CaM binding, luminescence; inhibition, % at 15 µM; hit rate 3.6% among 190,000; AID 1671202
Target sequence (P42858 whole entry, looked up, change not shown): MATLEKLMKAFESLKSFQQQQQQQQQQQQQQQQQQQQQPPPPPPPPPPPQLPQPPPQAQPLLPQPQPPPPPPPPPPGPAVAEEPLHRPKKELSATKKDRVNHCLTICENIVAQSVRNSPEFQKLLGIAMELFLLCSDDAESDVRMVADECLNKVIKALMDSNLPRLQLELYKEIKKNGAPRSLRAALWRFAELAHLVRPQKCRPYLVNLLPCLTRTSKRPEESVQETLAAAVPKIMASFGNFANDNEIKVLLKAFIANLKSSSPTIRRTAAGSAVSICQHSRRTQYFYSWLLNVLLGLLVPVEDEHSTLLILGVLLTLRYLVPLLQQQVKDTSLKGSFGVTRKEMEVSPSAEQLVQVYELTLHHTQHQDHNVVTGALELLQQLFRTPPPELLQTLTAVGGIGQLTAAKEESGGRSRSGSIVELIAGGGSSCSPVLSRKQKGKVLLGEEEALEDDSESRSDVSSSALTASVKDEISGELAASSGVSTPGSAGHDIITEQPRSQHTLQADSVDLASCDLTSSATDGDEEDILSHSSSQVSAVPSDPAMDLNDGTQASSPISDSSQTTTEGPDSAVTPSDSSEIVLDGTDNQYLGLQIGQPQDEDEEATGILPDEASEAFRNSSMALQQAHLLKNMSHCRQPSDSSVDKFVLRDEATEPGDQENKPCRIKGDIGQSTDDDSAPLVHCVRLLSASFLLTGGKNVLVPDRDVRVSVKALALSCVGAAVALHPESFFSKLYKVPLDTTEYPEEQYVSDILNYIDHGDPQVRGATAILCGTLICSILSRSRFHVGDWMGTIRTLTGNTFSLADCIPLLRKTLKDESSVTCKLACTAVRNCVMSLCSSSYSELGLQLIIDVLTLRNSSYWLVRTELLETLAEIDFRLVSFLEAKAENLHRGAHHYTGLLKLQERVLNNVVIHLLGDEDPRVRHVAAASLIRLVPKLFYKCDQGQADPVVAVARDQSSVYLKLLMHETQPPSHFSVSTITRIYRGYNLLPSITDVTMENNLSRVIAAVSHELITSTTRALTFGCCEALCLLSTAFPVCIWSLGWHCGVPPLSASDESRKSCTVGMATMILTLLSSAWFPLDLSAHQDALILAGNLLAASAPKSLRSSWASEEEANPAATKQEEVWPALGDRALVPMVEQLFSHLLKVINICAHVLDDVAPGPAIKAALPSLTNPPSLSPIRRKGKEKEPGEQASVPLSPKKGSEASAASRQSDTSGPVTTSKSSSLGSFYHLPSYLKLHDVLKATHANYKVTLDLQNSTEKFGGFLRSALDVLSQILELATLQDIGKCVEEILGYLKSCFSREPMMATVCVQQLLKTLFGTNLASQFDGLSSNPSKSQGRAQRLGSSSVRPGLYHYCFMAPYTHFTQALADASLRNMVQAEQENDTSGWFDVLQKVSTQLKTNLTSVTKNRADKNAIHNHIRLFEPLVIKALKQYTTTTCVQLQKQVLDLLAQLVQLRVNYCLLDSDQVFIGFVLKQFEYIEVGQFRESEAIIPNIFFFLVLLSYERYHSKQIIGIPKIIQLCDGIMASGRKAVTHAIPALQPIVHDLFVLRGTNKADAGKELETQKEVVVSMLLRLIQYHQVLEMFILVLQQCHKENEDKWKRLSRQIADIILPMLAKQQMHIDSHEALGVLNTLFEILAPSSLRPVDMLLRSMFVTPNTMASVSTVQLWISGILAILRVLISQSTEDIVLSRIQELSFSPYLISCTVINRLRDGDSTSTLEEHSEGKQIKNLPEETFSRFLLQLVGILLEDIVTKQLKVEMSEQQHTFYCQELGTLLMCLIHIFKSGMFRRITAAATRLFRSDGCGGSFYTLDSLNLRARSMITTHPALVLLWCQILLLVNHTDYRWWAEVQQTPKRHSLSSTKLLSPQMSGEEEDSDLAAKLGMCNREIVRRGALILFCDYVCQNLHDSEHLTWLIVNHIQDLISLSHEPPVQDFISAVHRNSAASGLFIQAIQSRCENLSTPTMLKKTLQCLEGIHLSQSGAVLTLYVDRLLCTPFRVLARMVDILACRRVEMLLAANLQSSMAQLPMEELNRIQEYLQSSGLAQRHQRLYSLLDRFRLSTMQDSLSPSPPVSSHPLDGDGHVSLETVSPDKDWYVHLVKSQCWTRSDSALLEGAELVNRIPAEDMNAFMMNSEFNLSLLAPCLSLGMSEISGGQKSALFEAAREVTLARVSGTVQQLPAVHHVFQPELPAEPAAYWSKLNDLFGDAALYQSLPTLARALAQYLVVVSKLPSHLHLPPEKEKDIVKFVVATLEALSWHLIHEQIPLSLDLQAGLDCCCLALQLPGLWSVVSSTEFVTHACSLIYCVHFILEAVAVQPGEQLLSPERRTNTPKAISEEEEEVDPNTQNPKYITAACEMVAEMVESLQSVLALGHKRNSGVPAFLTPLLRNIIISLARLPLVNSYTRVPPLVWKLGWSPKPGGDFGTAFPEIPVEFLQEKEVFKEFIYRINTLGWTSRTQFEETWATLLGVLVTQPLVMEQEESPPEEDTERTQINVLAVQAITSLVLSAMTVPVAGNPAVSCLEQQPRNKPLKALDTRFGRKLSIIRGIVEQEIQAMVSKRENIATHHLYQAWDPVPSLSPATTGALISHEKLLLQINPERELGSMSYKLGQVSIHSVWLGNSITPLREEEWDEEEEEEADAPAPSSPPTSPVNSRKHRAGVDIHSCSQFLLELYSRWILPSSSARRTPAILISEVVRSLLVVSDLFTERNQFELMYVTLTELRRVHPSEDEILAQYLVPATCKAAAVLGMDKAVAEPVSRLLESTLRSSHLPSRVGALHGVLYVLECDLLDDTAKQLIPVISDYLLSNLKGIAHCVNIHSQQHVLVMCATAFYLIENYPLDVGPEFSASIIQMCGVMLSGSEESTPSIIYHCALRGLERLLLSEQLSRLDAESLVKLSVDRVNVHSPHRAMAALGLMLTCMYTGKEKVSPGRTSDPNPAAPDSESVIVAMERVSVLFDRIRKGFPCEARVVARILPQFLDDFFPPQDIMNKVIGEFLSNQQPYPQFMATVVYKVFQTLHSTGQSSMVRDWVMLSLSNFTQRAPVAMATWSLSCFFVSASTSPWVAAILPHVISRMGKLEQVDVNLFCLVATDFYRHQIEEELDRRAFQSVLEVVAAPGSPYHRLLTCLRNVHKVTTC
Pf apPOL inh = Pf-apPOL DNA polymerase inhibition | Recombinant Pf-apPOL, molecular beacon fluorescence, 1.5 h | inhibition, % at 10 µM | hit rate 0.25% among 210,000 | AID 1794808
A number is an active result; - = inactive; . = no result given; ! = not confirmed by another sample. Most compounds without a hit are left out; they make up all but 3.6% or so of the library. No stated cut-off is given here; in the data, active means inhibition above about 50%; inactive means the rest.

SMILES	mHTT CaM bind	Pf apPOL inh
COc1ccc(C2CC(c3ccc(F)cc3)=NN2C(=O)CN2CCCCC2C)cc1 (centres undefined)	-	-
CCCCOc1ccc(C(=O)Oc2cc(C)[nH]c(=O)c2[N+](=O)[O-])cc1	-	-
Cn1cnnc1SCC(=O)c1cccs1	-	98
COc1ccc(N2CCN(C(=O)C3CCN(c4ccncc4)CC3)CC2)cc1	-	-
COc1ccc(CCN=C2CCCc3ccccc3N2)cc1OC	-	-
CSc1nnc2c(n1)OC(c1ccccc1O)Nc1ccccc1-2 (centres undefined)	-	-
Cn1c(=O)c([N+](=O)[O-])c(N2CCN(c3ccccn3)CC2)c2ccccc21	-	-
O=C(c1ccccc1)N1CCC(CCNS(=O)(=O)c2ccc(F)c(Cl)c2)CC1	-	-
O=C1CN(C(=O)CCC2CCCC2)C(c2ccc(F)cc2)c2cc(Br)ccc2N1 (centres undefined)	77	-
Fc1ccc(-c2cc3n(c2)CCn2cccc2-3)c(F)c1	100	-
CN(C)CCNC(=O)c1cc2c(n1C)CCN(Cc1ccccc1)C2	-	-
CCCc1cc(C2CCCN2C(=O)Nc2ccccc2C(F)(F)F)no1 (centres undefined)	-	-
O=C(Nc1ccc(F)cc1F)C1CCCN(C(=O)c2cccc(C(F)(F)F)c2)C1 (centres undefined)	-	-
COc1ccc(Cl)cc1NC(=O)C(Cc1ccccc1)N1C(=O)C2C3CCC(C3)C2C1=O (centres undefined)	-	-
COc1ccc(C2CCCN2C(=O)Nc2cccc(C)c2)cc1 (centres undefined)	-	-
CCN(CC)c1ccc(Nc2nc(-c3ccc(OC)cc3)cs2)cc1	80	-
CCC1=NN(C(=O)COc2ccccc2C)C(O)(C(F)(F)F)C1 (centres undefined)	-	-
O=S(=O)(c1cccs1)n1nnc2ccccc21	84!	-
O=C1C(c2cccnc2)N(CC2CCCCC2)C(=O)CN1c1ccccc1 (centres undefined)	-	-
COc1ccccc1CC(=O)N1CCCn2nc(-c3ccc(Cl)cc3)cc2C1	71	-
Cc1ccc(Cc2nnc(NC(=O)c3cc(C)n(C(C)C)n3)o2)cc1	-	-
O=C1Nc2c(Br)cc(Br)cc2/C1=C/c1ccco1	-	-
Cn1ccc2c(-c3ccc(F)cc3)cc3c(c21)C1CCC3C1 (centres undefined)	-	-
CC(=O)Nc1nc(-c2ccc(C)cc2)c(-c2ccccc2)s1	-	-
O=C(Nc1ccc([N+](=O)[O-])cc1Cl)c1ccccc1F	-	-
SMILES	mHTT CaM bind	Pf apPOL inh
O=c1c2c(ccn1CCCN1CCOCC1)ccn2Cc1cccnc1	-	-
FC(F)(F)c1nnc2n1CCN(Cc1csc3c1CCCC3)C2	-	-
COc1cccc(C(=O)NCCCc2ccc(N(C)C)cc2)c1OC	-	-
Cc1cccc(C(=O)N2CCc3c(c(C(=O)NCc4ccc5c(c4)OCO5)nn3C)C2)c1	61.6	-
Cc1cc(C)cc(C(=O)N2CCC(c3ccn4ncc(C(=O)N5CCOCC5)c4c3)CC2)c1	-	-
O=C1NC(=Nc2ccccc2)S/C1=C/c1ccccc1Br	-	-
CC(=O)C1=C(O)C(=O)N(C(C)c2ccccc2)C1c1ccccc1 (centres undefined)	-	-
O=C(NCCc1c[nH]c2ccccc12)Nc1ccc(Cl)cc1	.	-
Cc1noc(C=Cc2nn(C)cc2Cl)c1[N+](=O)[O-]	.	-
Cc1ccc(-n2c(O)cnc2Nc2nc(C)cc(C)n2)cc1	-	-
CN(C)CCNC(=O)C1CCN(c2nc3ccccc3o2)CC1	-	-
CCCCCCN1C[C@H](n2cc(COC(=O)c3ccccc3)nn2)[C@@H](O)C[C@@H]1c1ccc(OC)cc1	56	-
CCCCC(=O)NC(c1ccc(N(C)C)cc1)c1ccc2cccnc2c1O (centres undefined)	100.0	-
COc1ccc(NC(=O)[C@@H]2CC=C[C@@H]3CCN(Cc4ccccc4)C(=O)[C@@H]32)cc1	-	-
CN(C)CCCNC(=O)c1ccc(Cl)cc1	-	-
Cc1[nH]n2c(=O)cc(-c3ccccc3)nc2c1-c1ccccc1	-	-
CCOc1ccc(CNC(=O)CC2CCN(C(=O)C3CCCCC3)CC2)cc1	-	-
Cc1ccnc(NC(=O)c2ccc(C(C)C)cc2)c1	-	-
Cc1nc(-c2cn(C)c3ncccc23)sc1C(=O)N1CCN(c2ccccc2)CC1	55	-
O=C(CN1C(=O)C(c2ccccc2)=NC12CCCCC2)Nc1ccccc1	-	-
Clc1ccc(CN2CCc3nc(Nc4ccc5c(c4)OCCO5)ncc3C2)cc1	77	-
O=C(/C=C/c1ccc2c(c1)OCO2)Nc1c2c(nn1-c1ccc(Cl)cc1)CS(=O)(=O)C2	-	-
COc1ccc(OC)c(NC(=O)N2CCC3(CC2)Nc2ccccc2-n2cccc23)c1	54	-
Cc1ccccc1C(=O)N1CCc2c(c(C(=O)NCc3ccc(Cl)cc3)nn2C)C1	-	-
O=C(NC1CC2CC1N(C(=O)c1ccco1)C2)c1ccccc1 (centres undefined)	-	-
SMILES	mHTT CaM bind	Pf apPOL inh
COc1ccc(C2CC(C(F)(F)F)n3nc(C(=O)N(C)Cc4ccccc4)c(Cl)c3N2)cc1 (centres undefined)	89.0	-
CCn1c2ccccc2c2cc(C3C(C#N)=C(N)Oc4n[nH]c(COC)c43)ccc21 (centres undefined)	65	-
Cc1cc(C(=O)NC(C)C)c2cc(Cl)ccc2n1	-	-
Cc1cc(C)c(NC(=O)CC2SC(=N)NC2=O)c(C)c1 (centres undefined)	-	-
O=C(O)C1C2C=CC(C2)C1C(=O)Nc1ncccc1O (centres undefined)	-	80
c1ccc(Oc2nc(N3CCCCC3)nc3c2CN(Cc2cccnc2)CC3)cc1	53	-
Nc1ccc(-c2ccc(S(=O)(=O)c3ccc(-c4ccc(N)cc4)cc3)cc2)cc1	62	-
COc1ccc(C(=O)C(C)OC(=O)CCc2c[nH]c3ccccc23)cc1 (centres undefined)	90	-
O=C(Oc1ccc2c(c1)OC(=Cc1ccncc1)C2=O)c1ccco1	-	-
COc1cc(-c2cc(C(=O)N3CCCCC3)c3ccccc3n2)cc(OC)c1OC	-	-
Cc1cc2nc(CN3CCN(c4cccc(Cl)c4)CC3)c(=O)[nH]c2cc1C	-	-
NC(CS(=O)(=O)c1ccccc1)=NO	.	-
Oc1c(C(Nc2ccc(F)cc2)c2ccncc2)ccc2cccnc12 (centres undefined)	100	-
Cc1cccc(C2=NN(c3ccc(Br)cc3)[C@@H](C(=O)N3CCOC3=O)[C@@H]2C)c1	-	-
O=C(Nc1ccc(Nc2ccccc2)cc1)C1CC1c1ccccc1 (centres undefined)	88.5	-
COc1ccc([C@H]2C[C@H](O)[C@@H](n3cc(COC(=O)c4ccccc4)nn3)CN2Cc2cccs2)cc1	90	-
Cc1ccc(C(=O)N2CCCC(c3ccnc(Nc4ccc(F)cc4)n3)C2)s1 (centres undefined)	82	-
CCOc1ccc(N=C2C(=O)N3c4c(ccc(C)c42)C(C)=CC3(C)C)cc1	-	-
Cc1[nH]n(-c2cccc(Cl)c2)c(=O)c1N=Nc1cccc(C(F)(F)F)c1	.	-
Cc1cc(O)c2c(c1)OC(=Cc1ccccc1F)C2=O	-	-
Cc1noc(-c2nn(C)c3c2CN(S(=O)(=O)c2ccccc2F)CC3)n1	-	-
O=C(Cc1cccc(F)c1)N1CCC2(CC1)Nc1ccccc1-n1cccc12	59	-
